KCNH2 WT inh: blocks the wildtype human KCNH2 potassium channel; Q12809; U2OS, BacMam KCNH2, thallium flux FluxOr; hits give low values; activity change, % at 1.84 µM; actives 0.37% (n = 340,000);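 active = maximum activity change below -70%; inconclusive = maximum activity change between -70% and -50%; inactive = maximum activity change above -50%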; note: % is set by controls: 0 for no effect and ±100 for the full control effect
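U2OS cells transduced with wild-type KCNH2 virus are loaded with FluxOr dye for 45 min, and thallium flux is measured in kinetic reads before and after stimulation buffer. Rate constants are normalized to DMSO controls.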
PTAP TSG101 blk: blocks PTAP/TSG101 interaction to inhibit HIV-1 budding; Fluorescence polarization, FITC-PTAP peptide / Tsg101 binding; 340,000 tested, under 10 active; Potency, µM (top dose mostly 115 µM), without a hit: top-dose activity change, negative = inhibition, actives largely listed as inhibitors; Q99816; active = well fitted inhibition curve with a large enough effect in the main read-out, with a control signal flat, not every such curve was filed as active; inconclusive = small, poorly fitted or top-dose-only effect, or effect the other way, or a change in a side signal; inactive = no such curve, though single readings can be large or run the other way; note: potency is the fitted concentration of half-maximal effect; % of control where 0% means no effect
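Compounds were pin-transferred onto Tsg101 binding domain (10 uM final) in HEPES pH 7.5 buffer, then FITC-PTAP peptide was added at 50 nM final. After 20 min at RT, polarization reported peptide displacement across a qHTS concentration series.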
KCNH2 3.1 inh: inhibitors of human KCNH2 3.1 potassium channel isoform; U2OS KCNH2 3.1, thallium flux FluxOr; hits give low values; activity change, % (tested at about 1.8 µM); actives 0.95% (n = 340,000); AID 720553;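 active = maximum activity change below -70%; inconclusive = maximum activity change from -70% to -50%; inactive = maximum activity change above -50%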;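 note: thallium influx rate constant from kinetic fluorescence after stimulation buffer; % is set by controls: 0 for no effect and ±100 for the full control effect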
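U2OS cells transduced with KCNH2 3.1 mutant virus (1.77 x 10^8 /mL, 4 h), plated overnight at 37 C, loaded 45 min with FluxOr dye plus Red40 quencher. Thallium flux rate constant from kinetic reads after stimulation buffer, normalised to controls.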
TRPML1 blocker: blocks the human TRPML1 channel; activity change, negative = inhibition, % (test concentration not listed); TRPML1-inducible cells, Ca2+ dye fluorescence, FDSS; hits give low values; inhibition of EC80 agonist-evoked calcium signal; AID 624415; actives 0.02% (n = 390,000); Q9GZU1; in the data active = activity change below about -50%; inconclusive = between about -30% and that limit;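 note: stimulus is agonist 54-4 at its EC80 concentration; % is set by controls: 0 for no effect and ±100 for the full control effect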
Target sequence (Q9GZU1 whole entry, looked up): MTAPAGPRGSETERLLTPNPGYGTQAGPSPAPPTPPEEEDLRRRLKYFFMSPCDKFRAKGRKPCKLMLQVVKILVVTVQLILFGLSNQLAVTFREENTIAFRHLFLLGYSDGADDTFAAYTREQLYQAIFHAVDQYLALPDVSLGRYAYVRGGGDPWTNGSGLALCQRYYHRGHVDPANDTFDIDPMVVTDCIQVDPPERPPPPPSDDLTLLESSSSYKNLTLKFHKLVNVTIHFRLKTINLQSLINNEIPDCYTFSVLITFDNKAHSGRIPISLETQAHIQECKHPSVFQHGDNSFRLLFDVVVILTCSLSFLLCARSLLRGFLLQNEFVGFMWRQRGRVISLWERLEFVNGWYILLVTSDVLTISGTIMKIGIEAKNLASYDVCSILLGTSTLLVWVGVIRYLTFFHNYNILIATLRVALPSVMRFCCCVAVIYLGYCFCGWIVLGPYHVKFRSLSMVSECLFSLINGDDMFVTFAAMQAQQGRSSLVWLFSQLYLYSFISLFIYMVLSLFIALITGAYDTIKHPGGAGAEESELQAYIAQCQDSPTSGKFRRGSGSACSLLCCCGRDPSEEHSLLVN
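TRPML1-DL cells, Tet-induced overnight (~16 h, 37 °C) at 1,500 cells/well, were loaded with Ca8 no-wash dye plus quencher for 45-90 min at room temperature. Compounds were pinned during FDSS kinetic reading; agonist 54-4 at EC80 (4 uM final) then added.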
GRP78 ERSR act: inducers of ER stress response in human glioma cells. U87-MG GRP78 promoter luciferase reporter, 16 h. Potency, µM, without a hit: top-dose activation, usual class: activators. actives 0.02% (n = 420,000). AID 602332; active = well fitted activation curve with a large enough effect; inconclusive = small, poorly fitted or top-dose-only effect; inactive = no such curve, though single readings can be large or run the other way; note: potency is the fitted concentration of half-maximal effect; series mostly up to about 76 µM; % of control where 0% means no effect; nearly all actives have a fitted effect of over 35% in size
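ERSR induction read as luciferase luminescence (Bright-Glo, 10 min at room temperature) in stably transfected human U87-MG glioma cells exposed to compounds for 16 h, using GRP78 as sensor.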
TRPML1 ag: agonists of human TRPML1 channel. AID 624414. actives 0.12% (n = 410,000). Q9GZU1. activation, % (concentration not given with the values). TRPML1-expressing cells, Ca2+ dye fluorescence, FDSS; in the data active = activation above about 50%; inconclusive = mostly about 30% to 49%; note: 0% is about no effect
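Calcium fluorescence on an FDSS kinetic reader gave the read-out. Tet-induced TRPML1-DL cells were plated overnight, dye-loaded (Ca8 with quencher, 45-90 min, room temperature, dark), then read 110 s after compound addition, and again 110 s after 4uM final 54-4 (EC80).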
Active calls of the source: *; u = inconclusive; x = not tested or not shown. Shown are actives, neighbours in structure and some others; about 1% of the full set was active somewhere.

SMILES | KCNH2 WT inh | PTAP TSG101 blk | KCNH2 3.1 inh | TRPML1 blocker | GRP78 ERSR act | TRPML1 ag
Cc1ccn2c(Cc3ccccc3)c(-c3ccccc3)nc2c1 | -2 | x | 1 | 39 | -1% | 1
O=C(Nc1ccc(Br)cc1)c1cccc(S(=O)(=O)Nc2ccccn2)c1 | -191* | -2% | x | 89 | -4% | 0
O=C(C[n+]1cc(-c2ccc(Br)cc2)n2c1CCCCC2)c1ccccc1 | -14 | 0% | 4 | 0 | -6% | 0
CC(C)(C)n1ncc2c(=O)n(Cc3ccc(Cl)c(F)c3)cnc21 | x | x | x | 5 | -3% | 1
O=C(CCCn1c(=O)[nH]c2ccccc2c1=O)NCCSCc1ccccc1 | 7 | -1% | 0 | 12 | 0% | -1
COc1ccc(Cl)c(Cn2cnc3c(cnn3C(C)(C)C)c2=O)c1 | x | x | x | -17 | -1% | 2
CCSc1nc2ccccc2c(=O)n1C1CCOC(C)(C)C1 (stereo not drawn) | -3 | -8% | -91* | 16 | -3% | -1
Cc1cccnc1-c1cccc2c1OC(CNC(=O)/C=C/c1cccs1)C2 (stereo not drawn) | x | x | x | x | -2% | x
COc1ccc(C(=O)NC2CC2)cc1OC1CCN(Cc2ccccc2)CC1 | -23 | 1% | x | -8 | -6% | 1
O=C(Nc1ccccc1N1CCN(C(=O)c2ccc(Cl)cc2)CC1)c1cccc([N+](=O)[O-])c1 | -123* | -7% | -102* | 71 | 13% | 0
COc1ccc(/C=N/NC(=O)c2ccccc2)cc1CN1CCN(c2ccc(F)cc2)CC1 | -108* | 1% | -107* | -5 | 5% | -1
Cc1ccc(C2N(c3ccccc3)C(=S)N3CCCN23)cc1 (stereo not drawn) | 5 | -1% | 2 | -2 | -1% | 1
CC(C)(C)c1ccc(C(=O)N2CCC3(CC2)NCCc2[nH]cnc23)cc1 | -5 | -2% | 4 | 45 | -4% | -1
Cc1ccc(NC(=O)c2ncn(CC(=O)NCc3ccc4[nH]ccc4c3)n2)cc1C | -1 | -2% | -30 | 18 | 4% | 0
O=C(NCCCn1ccnc1)/C(=C/c1ccccc1)NC(=O)c1ccccc1 | -137* | -2% | -113* | 11 | -3% | 0
O=C(NCc1ccc2c(c1)OCO2)C1CCN(c2ncccn2)CC1 | 6 | -3% | -5 | -5 | -3% | -1
CCc1c(C)nc2[nH]nc(-c3ccccc3)n2c1=O | -4 | -4% | 19 | -8 | 3% | 4
COC(=O)c1ccccc1C(=O)N1CCc2c(cnc(C)c2CNC(=O)c2ccccc2F)C1 | x | x | x | x | -5% | x
CCN1CCC(N[C@H]2C[C@@H](C(=O)NC)N(Cc3cccc4ccccc34)C2)CC1 | x | x | x | x | -4% | x
COc1ccc(/C=C/C2=CCN(Cc3ccc(OC)cc3)CC2)cc1 | -33 | -5% | -79* | 10 | -2% | 0
O=C(Cn1cc(C(F)(F)F)ccc1=O)NCCc1ccc(Cl)cc1Cl | 9 | -1% | 0 | -3 | -2% | 1
CCCN(CCC)CCCNC(=S)Nc1ccc2nc(N3CCN(C)CC3)cc(C)c2c1 | 15 | 0% | -109* | -3 | -5% | 0
COc1ccc(OC)c(NC(=O)c2cccc(N3C(=O)C4C5CCC(C5)C4C3=O)c2)c1 (stereo not drawn) | -1 | x | -6 | -17 | -4% | 3
COc1ccc(CNCCC(c2ccccc2)c2ccc3c(c2)OCO3)cc1 (stereo not drawn) | -24 | -1% | -81* | -18 | -12% | 0
N#CC(C#N)=C1C=CC=CN1/C(=C\c1ccco1)C(=O)c1ccc(Cl)cc1 | 8 | -10% | -86* | 14 | -15% | 5
SMILES | KCNH2 WT inh | PTAP TSG101 blk | KCNH2 3.1 inh | TRPML1 blocker | GRP78 ERSR act | TRPML1 ag
COc1ccc(CN2CCN(Cc3cc4ccccc4o3)CC2CCO)cc1C (stereo not drawn) | -5 | -3% | -71* | 6 | -2% | 0
CCN(CC)CCCCN1c2ccccc2Sc2ccccc21 | 9 | 0% | -73* | 9 | -7% | 3
CCOc1ccc(CC(=O)N2CCC3(CC2)NCCc2[nH]cnc23)cc1 | -10 | -3% | -4 | 3 | -1% | 0
COc1ccc(NC(=O)c2cccc(S(=O)(=O)N3CCc4ccccc43)c2)c(OC)c1 | -89* | x | 9 | 12 | -2% | 0
O=C(Cn1cnc([N+](=O)[O-])c1)Nc1ccccc1C(F)(F)F | -74* | -5% | 20 | 0 | -5% | 0
CC(CN1CCN(CCOCCO)CC1)CN1c2ccccc2Sc2ccc(Cl)cc21 (stereo not drawn) | 0 | x | -102* | 16 | -6% | 1
CN1/C(=C\C=C2/C(=O)Oc3ccccc3C2=O)C(C)(C)c2ccccc21 | u | u | -34 | -12 | -1% | 99*
O=C1CCN(CCc2ccccc2)CCN1[C@H](CSc1ccc(Br)cc1)c1ccccc1 | -170* | 7% | -113* | 4 | -2% | 1
O=C(NCCCN1CCN(CCCNC(=O)c2cccc([N+](=O)[O-])c2)CC1)c1cccc([N+](=O)[O-])c1 | -41 | -5% | -81* | 12 | -5% | 0
CC(C)c1c(C(=O)N2CCCCC2c2cccnc2)cnn1-c1nccc(-c2cccs2)n1 (stereo not drawn) | x | x | x | x | -4% | x
COc1ccc(N2C(=NC(=O)CCC3CCCC3)SC3CS(=O)(=O)CC32)cc1 (stereo not drawn) | 11 | 0% | 56 | 7 | -2% | 1
O=S(=O)(Cc1c(F)cccc1Cl)c1ncn[nH]1 | -4 | -5% | 3 | -21 | -3% | 1
Nc1ccc(CSc2ccc(Cl)cc2)c(Cl)c1 | 12 | -1% | -102* | 84 | 5% | 1
COc1cc(OC)cc(C(=O)NCC(=O)Nc2ccc(C)c(Cl)c2)c1 | -1 | -7% | 9 | -5 | -4% | 2
O=C(Nc1ccc(F)cc1)C(=O)c1c(O)[nH]c2ccc([N+](=O)[O-])cc12 | -18 | -17% | -82* | -10 | 7% | 0
Cc1ccc(/C(O)=C2\C(=O)C(=O)N(CC(C)O)C2c2ccc(N(C)C)cc2)cc1 (stereo not drawn) | -123* | -1% | -5 | -19 | -4% | 0
O=Cc1cc(Cl)ccc1OCCN1CCC(Cc2ccccc2)CC1 | u | 0% | -105* | 42 | -4% | 1
COC(=O)Cn1cnc(C(=O)Nc2ccc(C)c(C)c2)n1 | -5 | 1% | -73* | 5 | 0% | 0
